According to PubChem BioAssay AID1159580 (chemical genetic matrix, 2015):
The whole screen tested about 5,500 compounds, of which about 2,000 (36%) were called active. About 18% were inconclusive and are not listed. Cut-off read from the data, not from the text of the source: active = normalized growth mostly below about 0.91 (no sharp cut-off); inconclusive = no clear call, values can overlap the other calls; inactive = mostly above about 0.92. The list shows a part of the results.

Assay: chemical genetic growth profiling, strain panel (AID 1159580);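 note: tested at 20 µM; growth read once vehicle control cultures reached saturation at 30 °C; 1 = growth at the plate median or of vehicle wells; lower values mean less growth of the strain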
Settings: S. cerevisiae deletion strains, growth OD
[1] = locus YDL101C, strain DUN1, hits give low values
[2] = locus YHR030C, strain SLT2, hits give low values
[3] = locus YHR079C, strain IRE1, hits give low values
[4] = locus YJL095W, strain BCK1, hits give low values
[5] = locus YJR066W, strain TOR1, hits give low values
[6] = locus YLR113W, strain HOG1, hits give low values
[7] = locus YNL183C, strain NPR1, hits give low values
[8] = locus YOR231W, strain MKK1, hits give low values
[9] = locus YPL256C, strain CLN2, hits give low values

Measured: normalized growth

O=C(Nc1ccccc1C(=O)O)OCC1c2ccccc2-c2ccccc21
active: [2] 0.366 | locus YHR082C, strain KSP1, hits give low values 0.591 | locus YKL048C, strain ELM1, hits give low values 0.799 | [6] 0.8 | locus YOR061W, strain CKA2, hits give low values 0.553 | [9] 0.808
inactive: locus YAR019C, strain CDC15, hits give low values 0.993 | locus YBL105C, strain PKC1, hits give low values 0.989 | locus YBR135W, strain CKS1, hits give low values 0.978 | locus YBR136W, strain MEC1, hits give low values 0.987 | locus YBR160W, strain CDC28, hits give low values 0.981 | locus YDL017W, strain CDC7, hits give low values 0.986 | locus YDL028C, strain MPS1, hits give low values 0.987 | [1] 0.988 | locus YDL108W, strain KIN28, hits give low values 0.984 | locus YDL132W, strain cdc53, hits give low values 0.985 | locus YDL214C, strain PRR2, hits give low values 0.884 | locus YDR052C, strain DBF4, hits give low values 0.983 | locus YDR054C, strain cdc34, hits give low values 0.99 | locus YDR226W, strain ADK1, hits give low values 0.982 | locus YDR477W, strain SNF1, hits give low values 0.859 | locus YER123W, strain YCK3, hits give low values 0.839 | locus YER133W, strain GLC7, hits give low values 0.901 | locus YFL009W, strain cdc4, hits give low values 0.986 | locus YFL029C, strain CAK1, hits give low values 0.992 | locus YFR003C, strain YPI1, hits give low values 0.985 | locus YFR019W, strain FAB1, hits give low values 0.803 | locus YFR028C, strain CDC14, hits give low values 0.979 | locus YGR040W, strain KSS1, hits give low values 0.857 | locus YGR052W, strain FMP48, hits give low values 0.701 | locus YGR092W, strain DBF2, hits give low values 0.683 | [3] 0.793 | locus YHR205W, strain SCH9, hits give low values 0.746 | locus YIL147C, strain SLN1, hits give low values 0.986 | [4] 0.665 | locus YJL128C, strain PBS2, hits give low values 0.927 | locus YJL157C, strain FAR1, hits give low values 0.893 | locus YJR016C, strain ILV3, hits give low values 0.99 | locus YJR066W, strain TOR1 (second series), hits give low values 0.826 | [5] 0.709 | locus YKL067W, strain YNK1, hits give low values 0.866 | locus YKL101W, strain HSL1, hits give low values 0.72 | locus YKL193C, strain SDS22, hits give low values 0.987 | locus YKL203C, strain TOR2, hits give low values 0.883 | locus YLR133W, strain CKI1, hits give low values 0.78 | locus YLR403W, strain SFP1, hits give low values 0.795 | locus YML070W, strain DAK1, hits give low values 0.842 | locus YMR001C, strain CDC5, hits give low values 0.986 | locus YMR205C, strain PFK2 (second series), hits give low values 0.853 | locus YMR277W, strain FCP1, hits give low values 0.989 | locus YNL006W, strain LST8, hits give low values 0.978 | locus YNL020C, strain ARK1, hits give low values 0.728 | locus YNL161W, strain CBK1, hits give low values 0.983 | [7] 0.742 | locus YNL207W, strain RIO2, hits give low values 0.992 | locus YNL222W, strain SSU72, hits give low values 0.985 | locus YNL307C, strain MCK1 (second series), hits give low values 0.703 | locus YOL078W, strain AVO1, hits give low values 0.977 | locus YOL136C, strain PFK27, hits give low values 0.805 | locus YOR119C, strain RIO1, hits give low values 0.927 | [8] 0.818 | locus YOR329C, strain SCD5, hits give low values 0.993 | locus YPL031C, strain PHO85, hits give low values 0.827 | locus YPL153C, strain RAD53, hits give low values 0.855 | locus YPL204W, strain HRR25, hits give low values 0.797 | locus YPL209C, strain IPL1, hits give low values 0.984 | locus YPR025C, strain CCL1, hits give low values 0.991 | locus YPR106W, strain ISR1, hits give low values 0.977 | locus YPR111W, strain DBF20, hits give low values 0.96 | strain NNK1, hits give low values 0.987 | strain TSCII, hits give low values 0.99

O=C(NCCCCO)OCC1c2ccccc2-c2ccccc21
inactive: locus YAL013W, strain DEP1, hits give low values 1 | locus YBR229C, strain ROT2, hits give low values 0.997 | [1] 1 | locus YDR150W, strain NUM1, hits give low values 0.986 | locus YEL061C, strain CIN8, hits give low values 0.985 | locus YGR078C, strain PAC10, hits give low values 0.991 | locus YGR229C, strain SMI1, hits give low values 0.987 | [2] 0.867 | locus YHR087W, strain rtc3, hits give low values 0.987 | locus YJR043C, strain POL32, hits give low values 0.989 | locus YJR075W, strain HOC1, hits give low values 1.01 | locus YLR039C, strain RIC1, hits give low values 1.02 | locus YLR058C, strain SHM2 (second series), hits give low values 0.98 | locus YLR085C, strain ARP6, hits give low values 0.886 | locus YLR262C, strain YPT6, hits give low values 1.02 | locus YML094W, strain GIM5, hits give low values 0.955 | locus YMR219W, strain ESC1, hits give low values 0.995 | locus YMR263W, strain SAP30, hits give low values 0.959 | locus YMR307W, strain GAS1, hits give low values 0.812 | locus YNL153C, strain GIM3, hits give low values 0.983 | locus YNL298W, strain CLA4 (second series), hits give low values 0.929 | locus YNL322C, strain KRE1, hits give low values 1 | locus YNR030W, strain Alg12, hits give low values 0.963 | locus YPL055C, strain LGE1, hits give low values 0.953 | locus YPL241C, strain CIN2, hits give low values 0.937 | locus YPR135W, strain CTF4, hits give low values 0.959

CC(C)C[C@@H](NC(=O)OCC1c2ccccc2-c2ccccc21)C(=O)O
inactive: locus YAL021C, strain ccr4, hits give low values 0.988 | locus YAL026C, strain drs2, hits give low values 0.982 | locus YAL030W, strain snc1, hits give low values 0.991 | locus YBL061C, strain skt5, hits give low values 1.01 | locus YBR009C, strain hhf1, hits give low values 1.01 | locus YBR023C, strain chs3, hits give low values 1 | locus YBR171W, strain sec66, hits give low values 1 | locus YBR231C, strain swc5, hits give low values 1.01 | locus YBR279W, strain paf1, hits give low values 0.998 | locus YCL011C, strain gbp2, hits give low values 0.993 | locus YCL016C, strain dcc1, hits give low values 0.983 | locus YCL061C, strain MRC1, hits give low values 1 | locus YCL069W, strain vba3, hits give low values 0.995 | locus YCR088W, strain abp1, hits give low values 0.992 | locus YDL005C, strain med2, hits give low values 0.986 | locus YDL040C, strain nat1, hits give low values 0.985 | locus YDR001C, strain nth1, hits give low values 0.977 | locus YDR069C, strain doa4, hits give low values 0.993 | locus YDR137W, strain rgp1, hits give low values 0.962 | locus YDR159W, strain sac3, hits give low values 1.04 | locus YDR195W, strain ref2 0.945 | locus YDR297W, strain sur2, hits give low values 1 | locus YDR334W, strain swr1, hits give low values 0.988 | locus YDR335W, strain msn5, hits give low values 0.991 | locus YDR392W, strain spt3, hits give low values 0.955 | locus YEL003W, strain gim4, hits give low values 0.999 | locus YEL037C, strain rad23, hits give low values 0.998 | locus YEL061C, strain CIN8 (second series), hits give low values 0.997 | locus YER015W, strain faa2, hits give low values 0.997 | locus YER016W, strain bim1, hits give low values 0.993 | locus YER111C, strain swi4, hits give low values 1 | locus YER155C, strain BEM2 (second series), hits give low values 1.02 | locus YFR010W, strain ubp6, hits give low values 0.991 | locus YGL167C, strain pmr1, hits give low values 0.999 | locus YGL173C, strain kem1, hits give low values 1 | locus YGL227W, strain vid30, hits give low values 0.996 | locus YGL240W, strain doc1, hits give low values 1.01 | locus YGL253W, strain hxk2, hits give low values 1 | locus YHR013C, strain ard1, hits give low values 0.998 | locus YHR027C, strain rpn1, hits give low values 0.984 | [2] 0.966 | [3] 0.976 | locus YHR142W, strain chs7, hits give low values 0.996 | locus YJL092W, strain hpr5, hits give low values 1 | locus YJL095W, strain BCK1 (second series), hits give low values 0.999 | [4] 0.98 | locus YJL115W, strain asf1, hits give low values 0.979 | locus YJL129C, strain trk1, hits give low values 1 | locus YJL154C, strain vps35, hits give low values 0.986 | locus YJL164C, strain tpk1, hits give low values 0.971 | locus YJL166W, strain qcr8, hits give low values 1 | locus YJL187C, strain SWE1, hits give low values 0.996 | [5] 0.89 | locus YKL160W, strain elf1, hits give low values 0.99 | locus YKR026C, strain gcn3, hits give low values 1 | locus YKR091W, strain srl3, hits give low values 0.981 | locus YLL001W, strain dnm1, hits give low values 0.974 | locus YLL026W, hits give low values 0.992 | locus YLL041C, strain sdh2, hits give low values 1 | locus YLR027C, strain aat2, hits give low values 1 | [6] 0.888 | locus YLR221C, strain rsa3, hits give low values 1.03 | locus YLR258W, strain gsy2, hits give low values 1 | locus YLR262C, strain YPT6 (second series), hits give low values 0.949 | locus YLR320W, strain mms22, hits give low values 1.02 | locus YLR342W, strain FKS1, hits give low values 0.99 | locus YLR357W, strain rsc2, hits give low values 0.97 | locus YLR370C, strain arc18, hits give low values 1.01 | locus YLR384C, strain iki3, hits give low values 0.991 | locus YML120C, strain ndi1, hits give low values 0.994 | locus YMR058W, strain fet3, hits give low values 0.991 | locus YMR125W, strain sto1, hits give low values 0.965 | locus YMR129W, hits give low values 0.998 | locus YMR205C, strain PFK2, hits give low values 0.973 | locus YMR231W, strain pep5, hits give low values 0.971 | locus YNL071W, strain lat1, hits give low values 0.995 | [7] 0.888 | locus YNL209W, strain ssb2, hits give low values 0.997 | locus YNL248C, strain rpa49, hits give low values 0.978 | locus YNL322C, strain KRE1 (second series), hits give low values 1 | locus YNR049C, strain mso1, hits give low values 0.998 | locus YOR001W, strain rrp6, hits give low values 1.01 | locus YOR070C, strain gyp1, hits give low values 0.991 | locus YOR080W, strain dia2, hits give low values 1.01 | locus YOR083W, strain WHI5, hits give low values 0.986 | locus YOR106W, strain vam3, hits give low values 0.963 | [8] 0.949 | locus YOR265W, strain rbl2, hits give low values 1 | locus YOR270C, strain vph1, hits give low values 0.954 | locus YOR290C, strain snf2, hits give low values 0.956 | locus YPL051W, strain arl3, hits give low values 1.01 | locus YPL078C, strain atp4, hits give low values 0.979 | locus YPL106C, strain sse1, hits give low values 1.02 | locus YPL240C, strain hsp82, hits give low values 1.01 | [9] 0.945
